# Laboratory results published in PMC7862700, “An all-to-all approach to the identification of sequence-specific readers for epigenetic DNA modifications on cytosine”.
# Experiments:
# Assay in all cases: DAPPL (digital affinity profiling via proximity ligation, sequencing); 10 mM Tris-HCl pH 7.5, 50 mM NaCl, 1 mM DTT, 4% glycerol, room temperature, 30 min; GST-TFs on glutathione beads, 16-mer random dsDNA library, 0.1% formaldehyde crosslink after washing; high values mean tight binding
# [1] = target: T1, FEV (Homo sapiens, UniProt Q99581 1-238); conditions: protein: recombinant; tags: N-terminal GST; dsDNA, one strand shown
# T1 sequence: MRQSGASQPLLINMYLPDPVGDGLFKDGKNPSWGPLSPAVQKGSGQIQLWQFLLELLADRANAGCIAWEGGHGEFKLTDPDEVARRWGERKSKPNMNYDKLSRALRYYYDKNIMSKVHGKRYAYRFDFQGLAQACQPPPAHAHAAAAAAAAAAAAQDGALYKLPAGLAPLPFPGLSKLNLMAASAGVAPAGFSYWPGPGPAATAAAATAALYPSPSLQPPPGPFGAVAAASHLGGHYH
# How it was run: (§1)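 GST fusions of human transcription factors were expressed in yeast and captured with glutathione beads. Once given DNA barcodes and pooled alongside a tag-only sample, they were incubated for 30 min at room temperature with 200 nmole of a random double-stranded 16-mer DNA library in Tris/NaCl/DTT/glycerol buffer, then washed, crosslinked (0.1% formaldehyde), proximity-ligated, PCR-amplified and sequenced on an Illumina NextSeq500. The binding signal of each hexamer is its read frequency for a factor divided by its frequency for the tag-only sample.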
# [2] = target: ETV5 (Homo sapiens, UniProt P41161 1-510); conditions: protein: recombinant; tags: N-terminal GST; dsDNA, one strand shown
# ETV5, sequence (P41161 whole entry): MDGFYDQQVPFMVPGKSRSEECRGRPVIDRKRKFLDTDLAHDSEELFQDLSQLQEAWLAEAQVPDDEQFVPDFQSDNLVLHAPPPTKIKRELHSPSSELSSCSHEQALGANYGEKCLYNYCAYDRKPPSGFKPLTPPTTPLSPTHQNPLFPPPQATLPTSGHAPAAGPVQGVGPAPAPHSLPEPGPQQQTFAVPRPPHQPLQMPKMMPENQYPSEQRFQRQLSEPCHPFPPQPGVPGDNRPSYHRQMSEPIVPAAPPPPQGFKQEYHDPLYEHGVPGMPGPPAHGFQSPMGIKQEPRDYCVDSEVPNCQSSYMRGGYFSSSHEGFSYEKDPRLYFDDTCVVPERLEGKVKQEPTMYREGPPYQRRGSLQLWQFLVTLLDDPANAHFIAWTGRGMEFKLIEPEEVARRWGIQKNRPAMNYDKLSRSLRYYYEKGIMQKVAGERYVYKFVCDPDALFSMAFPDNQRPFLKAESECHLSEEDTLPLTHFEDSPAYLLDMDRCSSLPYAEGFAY
# How it was run: as §1
# [3] = target: HSF1 (Homo sapiens, UniProt Q00613 1-529); conditions: protein: recombinant; tags: N-terminal GST; chain copies: 3; dsDNA, one strand shown
# HSF1, sequence (Q00613 whole entry): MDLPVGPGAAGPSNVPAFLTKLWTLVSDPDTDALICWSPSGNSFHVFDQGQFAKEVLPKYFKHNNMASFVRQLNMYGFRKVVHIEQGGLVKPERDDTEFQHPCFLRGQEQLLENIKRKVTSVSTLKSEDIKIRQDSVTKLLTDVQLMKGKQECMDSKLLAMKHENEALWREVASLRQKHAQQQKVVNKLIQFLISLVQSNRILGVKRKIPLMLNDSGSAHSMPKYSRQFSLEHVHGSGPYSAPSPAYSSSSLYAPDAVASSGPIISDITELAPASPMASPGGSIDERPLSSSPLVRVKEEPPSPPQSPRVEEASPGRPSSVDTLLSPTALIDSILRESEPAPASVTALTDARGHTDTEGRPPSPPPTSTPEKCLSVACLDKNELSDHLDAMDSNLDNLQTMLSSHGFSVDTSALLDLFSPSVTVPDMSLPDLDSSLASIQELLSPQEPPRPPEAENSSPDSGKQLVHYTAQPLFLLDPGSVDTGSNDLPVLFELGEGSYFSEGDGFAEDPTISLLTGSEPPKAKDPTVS
# How it was run: as §1
# [4] = target: T2, SPIC (Homo sapiens, UniProt Q8N5J4 1-248); conditions: protein: recombinant; tags: N-terminal GST; dsDNA, one strand shown
# T2 sequence: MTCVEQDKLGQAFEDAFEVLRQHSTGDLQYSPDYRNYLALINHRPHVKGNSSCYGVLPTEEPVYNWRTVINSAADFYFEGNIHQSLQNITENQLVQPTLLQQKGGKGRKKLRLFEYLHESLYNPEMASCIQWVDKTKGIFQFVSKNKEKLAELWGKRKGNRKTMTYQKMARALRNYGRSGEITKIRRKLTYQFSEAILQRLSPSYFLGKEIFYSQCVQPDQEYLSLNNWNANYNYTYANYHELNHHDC
# How it was run: as §1
# [5] = target: ELF4 (Homo sapiens, UniProt Q99607 1-663); conditions: protein: recombinant; tags: N-terminal GST; dsDNA, one strand shown
# ELF4, sequence (Q99607 whole entry): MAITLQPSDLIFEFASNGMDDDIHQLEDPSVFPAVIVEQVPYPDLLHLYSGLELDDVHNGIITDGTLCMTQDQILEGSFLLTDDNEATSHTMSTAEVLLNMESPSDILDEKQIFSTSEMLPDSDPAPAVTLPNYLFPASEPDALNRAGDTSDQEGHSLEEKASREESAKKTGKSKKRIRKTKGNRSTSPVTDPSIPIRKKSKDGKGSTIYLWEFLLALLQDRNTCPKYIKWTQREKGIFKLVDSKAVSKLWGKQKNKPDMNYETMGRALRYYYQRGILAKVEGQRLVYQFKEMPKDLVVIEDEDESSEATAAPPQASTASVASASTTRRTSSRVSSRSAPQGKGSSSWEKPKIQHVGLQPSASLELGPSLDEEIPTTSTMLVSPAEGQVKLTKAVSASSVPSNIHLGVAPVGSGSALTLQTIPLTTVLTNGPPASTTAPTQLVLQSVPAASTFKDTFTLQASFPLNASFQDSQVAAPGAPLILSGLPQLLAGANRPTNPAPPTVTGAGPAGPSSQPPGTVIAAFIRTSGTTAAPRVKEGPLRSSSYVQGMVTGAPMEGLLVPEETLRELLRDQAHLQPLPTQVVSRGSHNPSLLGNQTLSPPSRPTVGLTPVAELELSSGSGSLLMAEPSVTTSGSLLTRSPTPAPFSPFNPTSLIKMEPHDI
# How it was run: as §1
# [6] = target: T3, ELK4 (Homo sapiens, UniProt P28324-2 1-405); conditions: protein: recombinant; tags: N-terminal GST; dsDNA, one strand shown
# T3 sequence: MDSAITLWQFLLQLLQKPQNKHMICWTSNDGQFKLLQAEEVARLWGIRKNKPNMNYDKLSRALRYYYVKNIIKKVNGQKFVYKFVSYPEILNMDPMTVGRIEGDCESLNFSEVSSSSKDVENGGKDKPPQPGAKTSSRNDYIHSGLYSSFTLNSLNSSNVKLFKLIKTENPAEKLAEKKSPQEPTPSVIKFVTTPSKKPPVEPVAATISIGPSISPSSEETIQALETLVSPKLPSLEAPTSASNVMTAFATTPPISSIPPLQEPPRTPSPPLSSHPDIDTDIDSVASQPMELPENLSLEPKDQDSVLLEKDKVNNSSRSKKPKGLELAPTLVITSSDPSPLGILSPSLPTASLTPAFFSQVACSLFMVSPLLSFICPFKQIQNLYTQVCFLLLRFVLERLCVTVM
# How it was run: as §1
# [7] = target: T4, ETV2 (Homo sapiens, UniProt O00321 1-342); conditions: protein: recombinant; tags: N-terminal GST; dsDNA, one strand shown
# T4 sequence: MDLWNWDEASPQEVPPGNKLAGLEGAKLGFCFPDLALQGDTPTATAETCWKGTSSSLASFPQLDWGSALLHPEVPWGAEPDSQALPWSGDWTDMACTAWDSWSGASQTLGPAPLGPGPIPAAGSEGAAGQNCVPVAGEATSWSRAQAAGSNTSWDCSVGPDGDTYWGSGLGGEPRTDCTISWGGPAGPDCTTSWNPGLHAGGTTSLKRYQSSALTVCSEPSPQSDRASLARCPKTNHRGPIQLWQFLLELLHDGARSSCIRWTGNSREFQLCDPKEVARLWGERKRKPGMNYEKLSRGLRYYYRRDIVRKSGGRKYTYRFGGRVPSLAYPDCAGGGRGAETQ
# How it was run: as §1
# [8] = target: T5, ELF3 (Homo sapiens, UniProt P78545 1-371); conditions: protein: recombinant; tags: N-terminal GST; dsDNA, one strand shown
# T5 sequence: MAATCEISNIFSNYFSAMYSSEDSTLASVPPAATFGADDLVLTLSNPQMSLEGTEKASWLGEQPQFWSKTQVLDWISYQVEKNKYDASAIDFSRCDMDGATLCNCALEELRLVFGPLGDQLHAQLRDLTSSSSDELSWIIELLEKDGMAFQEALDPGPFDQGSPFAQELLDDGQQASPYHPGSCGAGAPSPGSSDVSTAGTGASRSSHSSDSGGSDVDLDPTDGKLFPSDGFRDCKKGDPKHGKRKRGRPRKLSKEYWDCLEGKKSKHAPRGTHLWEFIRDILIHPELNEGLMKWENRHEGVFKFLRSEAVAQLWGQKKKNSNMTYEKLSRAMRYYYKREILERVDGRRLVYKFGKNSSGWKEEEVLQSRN
# How it was run: as §1
# [9] = target: ETV1 (Homo sapiens, UniProt P50549 1-477); conditions: protein: recombinant; tags: N-terminal GST; dsDNA, one strand shown
# ETV1, sequence (P50549 whole entry): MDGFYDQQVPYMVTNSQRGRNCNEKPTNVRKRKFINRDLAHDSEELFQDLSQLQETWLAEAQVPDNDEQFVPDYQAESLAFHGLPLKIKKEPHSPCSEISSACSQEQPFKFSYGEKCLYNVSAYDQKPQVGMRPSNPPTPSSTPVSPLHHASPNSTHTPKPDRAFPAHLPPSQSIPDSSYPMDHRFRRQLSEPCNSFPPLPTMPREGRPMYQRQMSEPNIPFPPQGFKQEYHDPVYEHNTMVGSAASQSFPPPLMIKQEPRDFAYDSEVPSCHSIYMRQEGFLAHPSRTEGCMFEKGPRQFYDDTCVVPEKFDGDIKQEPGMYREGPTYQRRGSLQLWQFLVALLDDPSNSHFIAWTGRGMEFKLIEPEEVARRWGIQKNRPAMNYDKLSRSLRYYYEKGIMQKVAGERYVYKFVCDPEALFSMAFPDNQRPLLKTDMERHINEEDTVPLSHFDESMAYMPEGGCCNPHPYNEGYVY
# How it was run: as §1
sequence,measurement,setting,value
GTGTTC,binding signal,[1],"1.08 fold enrichment (6-mer frequency, TF over GST control)"
same,binding signal,[2],"1.14 fold enrichment (6-mer frequency, TF over GST control)"
same,binding signal,[3],"1.12 fold enrichment (6-mer frequency, TF over GST control)"
same,binding signal,[4],"1.36 fold enrichment (6-mer frequency, TF over GST control)"
same,binding signal,[5],"1.12 fold enrichment (6-mer frequency, TF over GST control)"
same,binding signal,[6],"1.25 fold enrichment (6-mer frequency, TF over GST control)"
same,binding signal,[7],"1.15 fold enrichment (6-mer frequency, TF over GST control)"
same,binding signal,[8],"1.19 fold enrichment (6-mer frequency, TF over GST control)"
same,binding signal,[9],"1.14 fold enrichment (6-mer frequency, TF over GST control)"
